Measurements as given in PubChem BioAssay.
Activity calls are given as the source filed them.

Experiments:
[1] = E. coli DRC41 culture turbidity changes, primary screen, E. coli filamentation inducer project, strain DRC41, OD650, 48 h (AID 1152);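 note: E. coli MC1000 strain DRC41 lacking acrAB efflux pump and sulA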; settings: E. coli DRC41 (acrAB sulA), higher = more signal, called active from +8 up or from −8 down
[2] = small-molecule binders of probe aLefty1, primary screen, biochemical, small-molecule microarray, 635/667 nm fluorescence (AID 1153); settings: higher = more signal;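 note: score merges spot fluorescence with signal-to-noise ratio from the scanned slide images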
[3] = PSAC antagonists in infected red cells, primary screen, cell-based, P. falciparum Indochina, OD700, 1 h (AID 1154); settings: P. falciparum Indochina infected RBC osmotic lysis, higher = more signal, called active from +8 up or from −8 down
[4] = PSAC antagonists in infected red cells, primary screen, cell-based, P. falciparum Indochina, OD700, 2 h (AID 1155);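 note: lysis reports solute entry through the parasite surface anion channel PSAC; channel blockers reduce lysis of infected cells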; settings: P. falciparum Indochina infected erythrocytes, osmotic lysis OD700; higher = more signal, called active from +8 up or from −8 down
[5] = osmotic lysis modulators in infected erythrocytes, primary screen, PSAC antagonist project, cell-based, P. falciparum Indochina, OD700, 3 h (AID 1156); settings: higher = more signal, called active from +8 up or from −8 down
[6] = PSAC antagonists in infected red cells, primary screen, cell-based, P. falciparum Indochina, OD700, 18 h (AID 1157); settings: P. falciparum Indochina infected erythrocytes, osmotic lysis OD700, 18 h; higher = more signal, called active from +8 up or from −8 down
[7] = modulators of S6 phosphorylation in cells, primary screen, cell-based, A549, cytoblot, luminescence, serum-stimulated (AID 1158); settings: A549 phospho-S6 cytoblot, 5 h, higher = more signal;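 note: serum-stimulated A549 lung adenocarcinoma cells; signal is phosphorylated S6 detected by cytoblot immunostaining with HRP secondary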
[8] = molecular target: NADPH oxidase 2 (Homo sapiens) (UniProt P04839); experiment: NOX2-dependent H2O2 signal modulators, primary screen, NOX inhibitor project, cell-based, HEK293-NOX2, PMA-stimulated, Amplex Red fluorescence (AID 1159); settings: 45 min, higher = more signal, called active from +8 up or from −8 down; note: test concentration not given here
Chain of NADPH oxidase 2 (Homo sapiens) (P04839 whole entry, looked up): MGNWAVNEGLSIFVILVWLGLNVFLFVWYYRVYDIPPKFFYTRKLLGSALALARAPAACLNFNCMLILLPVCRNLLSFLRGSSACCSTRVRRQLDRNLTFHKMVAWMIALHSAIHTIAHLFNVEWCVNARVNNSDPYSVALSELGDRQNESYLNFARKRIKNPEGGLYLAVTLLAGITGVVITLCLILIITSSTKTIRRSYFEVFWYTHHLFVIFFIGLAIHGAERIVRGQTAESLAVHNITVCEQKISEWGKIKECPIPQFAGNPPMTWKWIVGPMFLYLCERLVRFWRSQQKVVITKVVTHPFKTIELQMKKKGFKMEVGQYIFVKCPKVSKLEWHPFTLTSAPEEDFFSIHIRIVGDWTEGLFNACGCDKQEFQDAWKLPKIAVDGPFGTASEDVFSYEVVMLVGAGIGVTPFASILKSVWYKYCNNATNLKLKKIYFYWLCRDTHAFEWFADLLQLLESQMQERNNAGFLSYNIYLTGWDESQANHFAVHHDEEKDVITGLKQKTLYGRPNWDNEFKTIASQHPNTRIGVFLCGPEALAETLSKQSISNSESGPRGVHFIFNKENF

[9] = molecular target: NADPH oxidase 4 (Homo sapiens) (UniProt Q9NPH5); experiment: NOX4-dependent H2O2 signal modulators, primary screen, NOX inhibitor project, cell-based, HEK293-NOX4, tetracycline-induced, Amplex Red fluorescence (AID 1160); settings: 45 min, higher = more signal, called active from +8 up or from −8 down
Chain of NADPH oxidase 4 (Homo sapiens) (Q9NPH5 whole entry, looked up): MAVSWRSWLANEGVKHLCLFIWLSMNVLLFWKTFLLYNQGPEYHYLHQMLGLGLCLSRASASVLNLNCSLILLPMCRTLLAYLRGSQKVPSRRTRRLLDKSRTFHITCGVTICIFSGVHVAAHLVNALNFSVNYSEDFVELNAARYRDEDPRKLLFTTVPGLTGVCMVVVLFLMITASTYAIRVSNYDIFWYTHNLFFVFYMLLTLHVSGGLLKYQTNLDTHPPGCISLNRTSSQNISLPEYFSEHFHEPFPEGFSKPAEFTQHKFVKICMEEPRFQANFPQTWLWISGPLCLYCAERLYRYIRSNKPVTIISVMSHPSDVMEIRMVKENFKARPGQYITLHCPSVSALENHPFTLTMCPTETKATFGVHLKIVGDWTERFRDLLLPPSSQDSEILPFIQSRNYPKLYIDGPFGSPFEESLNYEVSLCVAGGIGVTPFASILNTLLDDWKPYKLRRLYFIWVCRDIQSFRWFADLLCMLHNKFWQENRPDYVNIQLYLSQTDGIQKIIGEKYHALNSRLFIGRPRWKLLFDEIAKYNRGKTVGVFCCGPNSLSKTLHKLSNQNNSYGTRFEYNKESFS

[10] = molecular target: NADPH oxidase 5 (Homo sapiens) (UniProt Q96PH1); experiment: NOX5-dependent H2O2 signal modulators, primary screen, NOX inhibitor project, cell-based, HEK293-NOX5, Amplex Red fluorescence (AID 1161); settings: HEK293-NOX5, ionomycin, 45 min, higher = more signal
Chain of NADPH oxidase 5 (Homo sapiens) (Q96PH1 whole entry, looked up): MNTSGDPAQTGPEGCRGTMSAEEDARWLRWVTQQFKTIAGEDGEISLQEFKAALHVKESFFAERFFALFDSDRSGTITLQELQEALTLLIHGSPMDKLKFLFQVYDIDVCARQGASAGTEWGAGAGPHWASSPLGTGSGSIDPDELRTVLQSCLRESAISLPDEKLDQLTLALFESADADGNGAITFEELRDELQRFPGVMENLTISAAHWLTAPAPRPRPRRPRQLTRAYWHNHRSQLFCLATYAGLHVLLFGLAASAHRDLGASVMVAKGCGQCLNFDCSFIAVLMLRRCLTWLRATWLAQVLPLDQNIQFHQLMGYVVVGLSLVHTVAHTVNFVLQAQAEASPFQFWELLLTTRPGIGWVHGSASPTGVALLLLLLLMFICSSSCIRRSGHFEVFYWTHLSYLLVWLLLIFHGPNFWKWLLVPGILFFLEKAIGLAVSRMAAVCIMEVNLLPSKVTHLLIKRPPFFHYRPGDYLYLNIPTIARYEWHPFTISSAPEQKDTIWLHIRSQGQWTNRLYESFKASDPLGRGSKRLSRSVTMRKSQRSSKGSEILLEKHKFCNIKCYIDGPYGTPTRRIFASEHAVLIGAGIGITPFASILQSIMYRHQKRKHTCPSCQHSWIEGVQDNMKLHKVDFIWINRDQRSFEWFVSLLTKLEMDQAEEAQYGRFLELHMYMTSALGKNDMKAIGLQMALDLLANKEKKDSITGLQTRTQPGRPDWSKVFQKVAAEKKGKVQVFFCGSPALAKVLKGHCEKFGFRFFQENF

Row | Structure (SMILES) | z-score [1] | composite z-score [2] | z-score [3] | z-score [4] | z-score [5] | z-score [6] | z-score [7] | z-score [8] | z-score [9] | z-score [10]
1 | C=C(C)[C@@H]1CC=C(C(O)C2C=CC3C(=O)N(c4ccccc4)C(=O)C3N2Nc2ccccc2F)CC1 (stereo not given in full) | -1.79 (inactive) | 0.744 | 0.19 (inactive) | 1.01 (inactive) | 0.039 (inactive) | 1.1 (inactive) | -1.23 | 0.032 (inactive) | -1.64 (inactive) | -2.14
2 | CC(C)N1C(=O)c2ccccc2[C@@H](C(=O)NC2CC2)[C@@H]1c1ccc(CO)cc1 | 0.258 (inactive) | 0.007 | 2.06 (inactive) | -0.0507 (inactive) | -0.0836 (inactive) | -0.307 (inactive) | 0.167 | 0.393 (inactive) | 0.708 (inactive) | 0.442
3 | O=C1O[C@H](c2ccccc2)[C@H](c2ccccc2)N2[C@H]1[C@@H](C(=O)N1CCN(c3ncccn3)CC1)[C@]1(C(=O)Nc3ccc(C#CC4(O)CCCCCC4)cc31)[C@H]2c1ccc(OCCO)cc1 | -0.735 (inactive) | 1.66 | 8.14 (active) | 2.41 (inactive) | 1.76 (inactive) | 1.33 (inactive) | -0.274 | 1.28 (inactive) | 1.11 (inactive) | 1.35
4 | C=CCC(OC(C)=O)[C@@H]1[C@@H](N(Cc2cccc3ccccc23)C(=O)Cc2ccc(OC)cc2)c2cc(OCCCO)ccc2N1C(=O)c1ccc2ccccc2n1 (stereo not given in full) | -0.899 (inactive) | 0.164 | 2.1 (inactive) | 0.786 (inactive) | 0.714 (inactive) | 0.385 (inactive) | 0.135 | -1.4 (inactive) | -0.588 (inactive) | -1.25
5 | CN1C(=O)C2C=CC(C(O)c3cccc(O)c3)N(Nc3ccccc3)C2C1=O (stereo not given) | -0.85 (inactive) | 0.147 | -0.0746 (inactive) | 0.253 (inactive) | -0.606 (inactive) | 0.287 (inactive) | -0.967 | -2.6 (inactive) | -5.27 (inactive) | -4.62
6 | N#Cc1ccc(C(O)C2C=CC3C(=O)N(c4ccccc4)C(=O)C3N2Nc2ccccc2)cc1 (stereo not given) | 0.128 (inactive) | 0.135 | 5.39 (inactive) | -0.173 (inactive) | 1.18 (inactive) | -0.889 (inactive) | 1.64 | -2.73 (inactive) | -4.19 (inactive) | -3.02
7 | CC(C)C(CO)N1C(=O)[C@@H]2C3C(=O)OCCC/C=C\[C@H]3OC23C=CCN(C(C)(C)C)C(=O)[C@@H]13 (stereo not given in full) | -0.69 (inactive) | -0.142 | 0.502 (inactive) | 0.488 (inactive) | 0.441 (inactive) | 0.478 (inactive) | -0.668 | 1.57 (inactive) | 0.339 (inactive) | 2.34
8 | CCOC(=O)C[C@H]1[C@H](OC(=O)c2ccccc2-c2ccccc2)[C@@H](NC(=O)C2CCCCC2)c2cc(OCCCO)ccc2N1C(=O)Cc1ccc(OC)cc1 | -1.13 (inactive) | -0.0547 | 1.1 (inactive) | 0.664 (inactive) | 0.125 (inactive) | 0.256 (inactive) | -0.434 | 0.0588 (inactive) | 0.979 (inactive) | 0.103
9 | O=C1O[C@@H](c2ccccc2)[C@@H](c2ccccc2)N2[C@@H](c3ccc(O)cc3)[C@]3(C(=O)Nc4ccc(C#CC5(O)CCCCCC5)cc43)[C@@H](C(=O)NC[C@H](O)c3ccccc3)[C@H]12 | -0.557 (inactive) | 0.315 | 0.996 (inactive) | 0.707 (inactive) | 1.08 (inactive) | 0.973 (inactive) | 0.173 | 1.14 (inactive) | 0.441 (inactive) | 0.0466
10 | COc1ccc(CN(C2=CC[C@@]3(C(N)=O)C(=O)C(Cl)=C(Cl)C(=O)[C@@]3(C#N)C2)S(=O)(=O)c2ccc(Br)cc2)cc1 | 1.3 (inactive) | -0.0042 | 5.11 (inactive) | -1.24 (inactive) | -1.94 (inactive) | -2.3 (inactive) | 0.881 | 1.76 (inactive) | -0.275 (inactive) | 0.362
11 | O=C1NC(=O)C2C1C=CC(C(O)c1cccc3ccccc13)N2Nc1ccc(Cl)cc1Cl (stereo not given) | -1.85 (inactive) | 0.505 | 1.98 (inactive) | 0.994 (inactive) | -2.46 (inactive) | 1.42 (inactive) | -1.11 | -1.37 (inactive) | -6.34 (inactive) | -3.5
12 | CCCCC(O)C1C=CC2C(=O)N(c3ccccc3)C(=O)C2N1Nc1ccc(C(C)C)cc1 (stereo not given) | -0.759 (inactive) | 0.484 | 2.81 (inactive) | 1.44 (inactive) | 0.39 (inactive) | 1.39 (inactive) | -0.843 | -1.5 (inactive) | -3.21 (inactive) | -1.92
13 | Cc1ccc(S[C@]2(C(=O)NCCCN(C)C)CC(=O)N(C3CCCCC3)[C@@H]2c2ccc(CO)cc2)cc1 | 0.344 (inactive) | 0.199 | 4.64 (inactive) | 0.695 (inactive) | 2.17 (inactive) | 0.819 (inactive) | -0.358 | -2.24 (inactive) | -2.06 (inactive) | -1.4
